Consider 13 molecules from PubChem BioAssay (NCI).

Common to all, as to assay: NCI-60 one-dose screen, 48 h (100 = growth as untreated, 0 = no growth, -100 = all killed)
Details in all cases: 10 µM unless noted

Test [1] has as its system NCI-H23 lung.
The test system of test [2] is NCI-H226 lung.
Test [3] has as its system NCI-H322M lung.
Test [4] relates to HOP-62 NSCLC.
Test [5] deals with NCI-H460 lung.
Test [6] concerns HOP-92 NSCLC.
Test [7] concerns NCI-H522 lung.
For test [8], the system named is A549/ATCC NSCLC.
The test system of test [9] is 786-0 renal.
The test system of test [10] is COLO 205 colon.

This is part of a sample that, as a whole, favours compounds with a hit. Of some 83,000 tested, about 20% had one in any assay.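 Compound tested at a single concentration for 48 hours in 96-well plates; a percent growth value below 10 was scored as active.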 A number with no mark means an inactive call. The source made the active and inactive calls.

As to `CN(C)c1nc(NCCNS(=O)(=O)c2ccc(C(=O)/C=C/c3ccc(F)cc3)cc2)nc(N2CCOCC2)n1`, the growth was 50.9% in [1]; 74% in test [2]; 84.4% in test [3]; 76.2% in test [4]; 78.5% in test [5]; 77.8% in [6]. Further, the growth is 28.7% in [7], 7.37% (active) in [8], -55.7% (active) in test [9] and 35% in test [10].
For the molecule `O=C1c2cccc3c(N4CCN(c5ccccc5)CC4)ccc(c23)C(=O)N1c1cccc(-c2nn(-c3ccccc3)cc2-c2nc3ccccc3s2)c1`, the growth is 88.5% in test [1]; 82% in [2]; 97% in test [3]; 110% in [4]; 110% in test [5]; 120% in test [6]. Besides, the growth in test [7] was 108%; in test [8], 113%; in test [9] it was 102%; in test [10] it was 110%.
Turning to `NNc1ncnc2sc3c(c12)CCN(Cc1ccccc1)C3`, the growth in [1] was 73.2%; in test [2], 38.9%; in [3], 40.9%; in test [4] it was 58%; in test [5] it was 37.3%; in [6] it was 77.7%. Moreover, the growth in test [7] is 2.62% (active); in test [8], 75.1%; in test [9] it was 59.1%; in [10], 16.6%.
As for `CCCCCCCCc1ccc(C(=O)Nc2ccc(C)c(OP(=O)(O)O)c2)cc1`, the growth in test [1] is 101%; in test [2] it was 102%; in test [3] it was 111%; in [4], 104%; in test [5], 110%; in test [6], 42%. Also, the growth in [7] was 82.1%; in test [8], 105%; in test [9] it was 83.6%; in test [10], 126%.
For the molecule `Cc1ccc(S(=O)(=O)Nc2ccc(-c3ccc4c(c3)NC(=O)/C4=C\c3ccc[nH]3)cc2)cc1`, the growth in test [1] was 33.8%; in test [2], 94%; in test [3], 68.3%; in test [4], 96.5%; in test [5] it was 22%; in [6], 93.4%. Also, the growth in [7] was 87.2%; in [8] it was 52.8%; in test [9], 101%; in [10], 93.3%.
As for `O=C(c1ccc(O)cc1)C1[C@H](c2ccc(Cl)cc2)[C@@H](c2ccccc2)NC12C(=O)Nc1ccc(Br)cc12` (stereo not given in full), the growth in [1] is -58.7% (active); in test [2], -54.7% (active); in test [3], -4.19% (active); in test [4], -28.9% (active); in test [5], -45.9% (active); in test [6], -32.2% (active). Also, the growth in [7] is -20.8% (active); in test [8], 5.99% (active); in test [9], -52.1% (active); in [10] it was -86.3% (active).
On to `CCCCCCCOc1ccc(S(=O)(=O)Nc2ccc(C)c(F)c2C(=O)O)cc1`, for which the growth was 93.2% in test [1]; 88% in test [2]; 100% in test [3]; 98% in [4]; 102% in test [5]; 8.57% (active) in test [6]. The growth is 84.3% in test [7], 103% in test [8], 95% in [9] and 122% in [10].
In the case of `COc1ccc(CCC2NCCc3c(Br)c4c(c(OC)c32)OCO4)cc1` (stereo not given), the growth in [1] was -24.7% (active); in test [2] it was 25.5%; in test [3], 14.6%; in test [4] it was 18.1%; in test [5] it was 9.1% (active); in [6] it was 15.6%. Moreover, the growth was 2.33% (active) in [7], 24.2% in test [8], 8.08% (active) in [9] and -37.5% (active) in [10].
As to `O=C(N=Nc1c(O)[nH]c2ccc(Br)cc12)c1ccc2nc(-c3ccc(Cl)cc3)[nH]c2c1`, the growth is -69.4% (active) in test [1]; 16.6% in [2]; 6.48% (active) in [3]; -55.9% (active) in test [4]; -19.4% (active) in [5]; -9.49% (active) in test [6]. For the same molecule, the growth in test [7] was -47.2% (active); in [8] it was 14.9%; in test [9], -73.7% (active); in test [10] it was -36.1% (active).
Consider `COc1c(F)ccc(C(=O)Nc2ccc3nc(NC(=O)C4CCCN(S(=O)(=O)c5ccc(C(C)(C)C)cc5)C4)sc3c2)c1F` (stereo not given), for which the growth in [1] was 66.6%; in test [2], 64.1%; in test [3] it was 80.3%; in test [4] it was 88.9%; in test [5], 57.3%; in [6], 6.58% (active). For the same molecule, the growth in [7] is 66.7%; in test [8], 64.1%; in [9], 56%; in test [10], 80.9%.
On to `COc1ccc(-c2cc(-c3cc(OC)c(OC)c(OC)c3)[nH]c(=O)c2C#N)cc1`, for which the growth is 86% in test [1]; 23.4% in test [2]; 5.73% (active) in [3]; 12.9% in test [4]; 52.4% in test [5]; -33.5% (active) in [6]. Also, the growth in test [7] is 50.6%; in test [8], 59.3%; in [9], -65.4% (active); in test [10], 130%.
In the case of `S=C(NCCc1ccccc1)Nc1ccc(OCc2nc3ccc(Cl)cc3[nH]2)cc1`, the growth is 28.6% in test [1]; 67.1% in test [2]; 57.5% in test [3]; 49.7% in [4]; 10.8% in [5]; 14.4% in [6]. Further, the growth is -26.8% (active) in test [7], 51.2% in test [8], 29% in test [9] and 43.6% in [10].
On to `COc1ccc(-c2cc(C(=O)N=Nc3c(O)[nH]c4ccc(Cl)cc34)c3ccccc3n2)cc1OC`, for which the growth was 92.2% in test [1]; 89.5% in test [2]; 102% in test [3]; 123% in [4]; 111% in [5]; 121% in test [6]. In addition, the growth is 106% in test [7], 111% in test [8], 106% in test [9] and 125% in test [10].
